Reference: PubChem BioAssay (NCATS)
Records with an inconclusive call do not appear. Where a call stands in place of a potency, no number is given. The source made the active and inactive calls. The call rests on the fitted dose curve; in most records, active means well fitted curve in the direction sought with a large enough effect; inconclusive means small, poorly fitted or top-dose-only effect, or another doubt; inactive means no such curve, though single readings can be large; an effect the other way counts as inactive or inconclusive.

What was measured:
HACAT = assay: qHTS assay to identify novel small-molecules to repurpose for Merkel cell carcinoma treatment (AID 1296009); settings: MCC and control cell lines, CellTiter-Glo viability, 72 h; at 44.8 µM (top of the series) unless noted; further: nearly all actives have a fitted effect of over 60% in size
How it was run: (§1)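 Cells were treated for 72 hr at 37 degree celsius with compounds in 8- or 11-point dose response. Viability was read by CellTiter-Glo luminescence, normalized to no-cell (cytotoxicity) and DMSO controls.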

HEK293T = assay: as above; settings: MCC and control cell lines, CellTiter-Glo viability, 72 h; at 44.8 µM (top of the series) unless noted
How it was run: as §1

MCC-13 = assay: as above; settings: MCC and control cell lines, CellTiter-Glo viability, 72 h; series mostly up to 46 µM
How it was run: as §1

MKL-1 = assay: as above; settings: MCC and control cell lines, CellTiter-Glo viability, 72 h; series mostly up to 46 µM
How it was run: as §1

MKL-2 = assay: as above; settings: MCC and control cell lines, CellTiter-Glo viability, 72 h; series mostly up to 46 µM
How it was run: as §1

UISO = assay: as above; settings: MCC and control cell lines, CellTiter-Glo viability, 72 h; series mostly up to 46 µM
How it was run: as §1

WaGa = assay: as above; settings: MCC and control cell lines, CellTiter-Glo viability, 72 h; series mostly up to 46 µM
How it was run: as §1

C33A = assay: Primary qHTS to identify gynecologic anti-cancer compounds using libraries of approved drugs and bioactive compounds (AID 1345084); settings: Gynecologic cancer cell panel viability, ATPlite luminescence, 48 h; series mostly up to 57.5 µM; further: nearly all actives have a fitted effect of over 55% in size
How it was run: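 Cells, 1,000 per well, plated 16 h, then exposed 48 h at 37 C to compounds. Viability by ATPlite luminescence after 15 min at room temperature.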

MCC-26 = assay: qHTS assay to identify novel small-molecules to repurpose for Merkel cell carcinoma treatment (AID 1296009); settings: MCC and control cell lines, CellTiter-Glo viability, 72 h; series mostly up to 46 µM; further: nearly all actives have a fitted effect of over 60% in size
How it was run: as §1

NIH3T3 = assay: as above; settings: MCC and control cell lines, CellTiter-Glo viability, 72 h; at 44.8 µM (top of the series) unless noted
How it was run: as §1
Potency means the concentration at half of the fitted maximal effect.

Row | Compound | outcome (HACAT) | outcome (HEK293T) | Potency (MCC-13) | Potency (MKL-1) | Potency (MKL-2) | Potency (UISO) | Potency (WaGa) | Potency (C33A) | Potency (MCC-26) | outcome (NIH3T3)
1 | CCCCCCCCCCCCCCCCCC(=O)O | inactive | inactive | inactive | inactive | inactive | inactive | inactive | inactive |  | 
2 | COC(=O)Nc1nc2ccc(C(=O)C3CC3)cc2[nH]1 | inactive |  | 7.5 µM (active) |  |  |  |  | 12.6 µM (active) |  | 
3 | CN1CCN(c2cc3c(nn2)Oc2ccccc2N3C)CC1 | inactive [at 17.4 µM] | inactive [at 17.4 µM] | inactive | inactive | inactive | inactive | inactive | inactive | inactive | 
4 | c1ccc2sc(SN3CCOCC3)nc2c1 | inactive | inactive | inactive | inactive | inactive | inactive | inactive | inactive | inactive | 
5 | CS(=O)(=O)c1ccc(-n2nc(C(F)(F)F)cc2-c2ccc(F)cc2)cc1 | inactive |  |  |  |  |  |  | inactive |  | 
6 | O=C(O)Cc1ccc(-c2ccccc2)cc1 |  |  | inactive | inactive | inactive | inactive | inactive | inactive | inactive | 
7 | O=c1cc(-c2ccccc2)oc2ccccc12 |  |  | inactive | inactive |  |  |  |  | inactive | 
8 | N=C1N=C(N)c2cc3ccccc3cc21 |  |  | 43.3 µM (active) | 38.6 µM (active) | 24.3 µM (active) | 24.3 µM (active) |  |  |  | 
9 | COC(=O)c1nc(Cl)c(Cl)nc1N |  |  | 0.944 µM (active) | 1.33 µM (active) | 0.299 µM (active) | 6.68 µM (active) | 1.5 µM (active) | 8.91 µM (active) | 8.41 µM (active) | 
10 | CN(C)[C@@H]1C(=O)C(C(=O)NCN2CCCC2)=C(O)[C@@]2(O)C(=O)C3=C(O)c4c(O)cccc4[C@@](C)(O)C3C[C@@H]12 (stereo partly specified) |  |  | inactive | inactive | inactive | inactive | inactive | inactive | inactive | 
11 | CCOc1ccc2nc(S(N)(=O)=O)sc2c1 |  |  | inactive | inactive | inactive |  | inactive | inactive |  | inactive
12 | Cc1onc(-c2c(F)cccc2Cl)c1C(=O)N[C@@H]1C(=O)N2[C@@H]1SC(C)(C)[C@@H]2C(=O)O |  | inactive |  |  |  |  |  |  |  | 
13 | CCNC(=O)[C@H]1O[C@@H](n2cnc3c(N)nc(NCCc4ccc(CCC(=O)O)cc4)nc32)[C@H](O)[C@@H]1O |  | inactive |  |  |  |  |  | inactive |  | 
14 | Cc1ccc2c(n1)Oc1ccc(C(C)C(=O)OCC(=O)N(C)C)cc1C2 (stereo unspecified) |  | inactive | inactive | inactive | inactive | inactive | inactive | inactive | inactive | 
15 | Cc1c(Nc2ncccc2C(=O)O)cccc1C(F)(F)F |  |  | inactive | inactive | inactive | inactive | inactive | inactive | inactive | 
16 | O=C(O)Cc1ccc2c(c1)C(=O)c1ccccc1CO2 |  |  | inactive | inactive | inactive | inactive | inactive | inactive |  | inactive
17 | COc1cc2c3cc1Oc1cc(ccc1O)C[C@@H]1c4c(cc(OC)c(O)c4Oc4ccc(cc4)C[C@@H]3N(C)CC2)CC[N+]1(C)C |  | inactive | inactive | inactive | inactive | inactive | inactive | inactive |  | 
18 | CC1(C)[C@@H](O)CC[C@]2(C)[C@H]3C(=O)C=C4[C@@H]5C[C@@](C)(C(=O)O)CC[C@]5(C)CC[C@@]4(C)[C@]3(C)CC[C@@H]12 |  | inactive |  |  |  |  |  | inactive |  | 
19 | CCOC(=O)c1ccccc1O |  | inactive | inactive | inactive | inactive | inactive | inactive | inactive | inactive | 
20 | CC(=O)c1ccc(OCC(=O)N2CCCCC2)cc1 |  |  | inactive | inactive | inactive | inactive | inactive | inactive |  | inactive
21 | [O-][n+]1ccccc1SSc1cccc[n+]1[O-] |  |  | 0.326 µM (active) | 0.231 µM (active) | 0.58 µM (active) | 0.092 µM (active) | 0.517 µM (active) | 1.12 µM (active) | 0.146 µM (active) | 

Row | Compound | outcome (HACAT) | outcome (HEK293T) | Potency (MCC-13) | Potency (MKL-1) | Potency (MKL-2) | Potency (UISO) | Potency (WaGa) | Potency (C33A) | Potency (MCC-26) | outcome (NIH3T3)
22 | COc1cccc2c1C(=O)c1c(O)c3c(c(O)c1C2=O)C[C@@](O)(C(=O)CO)C[C@@H]3O[C@H]1C[C@H](N)[C@H](O[C@@H]2CCCCO2)[C@H](C)O1 |  |  | 3.76 µM (active) | 0.0944 µM (active) | 0.0473 µM (active) | 2.99 µM (active) |  | 10 µM (active) | 7.5 µM (active) | 
23 | CN1[C@@H]2CC[C@H]1CC(OC(c1ccccc1)c1ccccc1)C2 (stereo partly specified) | inactive |  |  |  |  |  |  | inactive |  | 
24 | Oc1c(Br)cc(Br)c2cccnc12 |  |  | inactive | 11.9 µM (active) | 4.22 µM (active) | 7.5 µM (active) | 11.9 µM (active) | inactive | inactive | 
25 | NS(=O)(=O)c1ccc(-n2nc(C(F)(F)F)cc2-c2ccc(Cl)cc2)cc1 | inactive |  |  |  |  |  |  | inactive |  | 
26 | Cc1ccc(C(=O)c2ccc(CC(=O)O)n2C)cc1 |  |  | inactive | inactive | inactive | inactive | inactive | inactive | inactive | 
27 | Cc1nc2ccccc2n1Cc1ccc(Cl)cc1 |  |  | inactive |  |  |  |  |  |  | 
28 | CN(C)c1ccc(N=NS(=O)(=O)O)cc1 |  |  | inactive | 5.12 µM (active) | 6.44 µM (active) |  | 40.7 µM (active) | inactive | inactive | 
29 | CCCCC1C(=O)N(c2ccccc2)N(c2ccc(O)cc2)C1=O (stereo unspecified) |  |  | 9.44 µM (active) | 1.5 µM (active) | 0.596 µM (active) | 6.68 µM (active) | 2.99 µM (active) |  |  | 
30 | Nc1cc(-c2ccncc2)c[nH]c1=O |  |  | inactive | inactive |  | inactive | inactive | inactive | inactive | 
31 | CCCCCCCCCCCCCCCC(=O)OC(C)C |  |  | inactive | inactive | inactive | inactive | inactive | inactive | inactive | inactive
32 | Cc1[nH]cnc1CN1CCc2c(c3ccccc3n2C)C1=O |  |  | inactive | inactive | inactive | inactive | inactive | inactive | inactive | 
33 | CCCSc1ccc2nc(NC(=O)OC)[nH]c2c1 |  |  | 1.68 µM (active) |  |  |  |  |  |  | 
34 | c1ccc2sc(SSc3nc4ccccc4s3)nc2c1 |  |  | inactive | inactive | inactive | inactive | inactive | inactive | inactive | 
35 | CC(=O)SCC(CC(=O)c1ccc(C)cc1)C(=O)O (stereo unspecified) |  | inactive | inactive | inactive | inactive | inactive | inactive | inactive |  | 
36 | CCNc1nc2c(ncn2[C@H]2C[C@H](O)[C@@H](CO)O2)c(=O)[nH]1 |  | inactive |  |  |  |  |  | inactive |  | inactive
37 | CC1(C)S[C@@H]2[C@H](NC(=O)[C@H](N)c3ccc(O)cc3)C(=O)N2[C@H]1C(=O)O |  | inactive |  |  |  |  |  |  |  | inactive
38 | CCCCCCOc1ccccc1C(N)=O |  |  | inactive | inactive | inactive |  |  | inactive | inactive | 
39 | C[C@H](O)[C@H](O)[C@H]1CNc2nc(N)[nH]c(=O)c2N1 |  | inactive |  |  |  |  |  | inactive |  | inactive
40 | CCCC(=O)OC[C@@H](OC(=O)CCC)[C@@H](OC(=O)CCC)[C@H](Cn1c2nc(=O)[nH]c(=O)c-2nc2cc(C)c(C)cc21)OC(=O)CCC |  |  | inactive | 6.68 µM (active) | 3.35 µM (active) |  | 4.22 µM (active) | inactive | inactive | inactive
41 | C=CCCCCCCCCC(=O)O |  | inactive | inactive | inactive | inactive | inactive | inactive | inactive |  | 
42 | O=C1CN(/N=C/c2ccc([N+](=O)[O-])o2)C(=O)N1 |  |  |  |  |  |  |  |  | inactive | 
